# HSF1 inh: HSF1 inhibition | activity change, negative = inhibition, % at 7.5 µM (by protocol) | AID 2098 | NIH3T3-HGL HSE-luciferase, MG132-induced, luminescence 8 h; hits give low values | actives 0.77% (n = 300,000);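 active means more than half of replicate wells show activity change below -50%, luminescence cut by over half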;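 further: luciferase reports HSF-1 transcriptional activity via heat shock element; 0% = median of DMSO wells and -100% = zero luminescence signal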
# GAA850 FXN act: activators of GAA850 frataxin (FXN) promoter; HEK293 lucGAA850 FXN promoter luciferase reporter, 24 h; percent of 10 µM SAHA response; activation, % at 6 µM; actives 0.56% (n = 360,000); AID 540364;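 active means activation above the average of all compounds screened plus 3 SD, cutoff fixed separately per campaign, cut at about 7.5% in these data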;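 further: 0% = DMSO wells and 100% = 10 µM SAHA wells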
# PG9 binder: binds the HIV-1 gp120 antibody PG9; TR-FRET gp120-PG9 antibody binding; inhibition, % at 6.7 µM; actives 0.43% (n = 360,000); in the data active means inhibition above about 8.5%
# SMARCA2 act: increases SMARCA2 function in MMTV reporter cells; AID 652017; activation, % at 9.1 µM; actives 1% (n = 370,000); MG213 cells, MMTV-luciferase reporter, dexamethasone, overnight; in the data active means activation above about 7.8%;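 further: 0% = vehicle wells and 100% = reference activator wells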
# AI-2 QS mod: modulators of Vibrio harveyi AI-2 quorum sensing system; Vibrio harveyi JMH597 AI-2 luminescence/OD600 ratio, 9 h; hits give low values; strain lacks LuxN and CqsS sensors; 0 = neutral-control median; activity change, % at 7.5 µM; actives 0.4% (n = 300,000); AID 2094; in the data active means activity change below about -75%, passing the limit was not always enough;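 further: luminescence divided by OD600 gain over 9 h not by final OD600 alone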
# HSP90 inh: inhibitors of HSP90 luciferase refolding in rabbit reticulocyte lysate; inhibition, % at 5.6 µM; actives 0.91% (n = 290,000); AID 1789; luciferase refolding luminescence, 3 h;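 active means inhibition above the screen-wide mean plus 3 SD, computed separately per campaign, cut at about 16% in these data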;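 further: 0% = DMSO wells and 100% = 60 µM geldanamycin wells; inhibitors lower the luminescence because luciferase stays unfolded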
# * marks the source's active call; other numbers are inactive results; / = no result shown. Only some compounds are listed: those with a hit (about 3.4% of all), similar ones and a draw of the others.
SMILES,HSF1 inh,GAA850 FXN act,PG9 binder,SMARCA2 act,AI-2 QS mod,HSP90 inh
CC(C)c1[nH]nc2c1C(c1ccc(F)cc1)N(Cc1ccccc1)C2=O (stereo unspecified),/,/,-1,-5,/,/
Oc1c(Br)cc(Br)cc1C=Nc1ccc2c(c1)OCCO2,-79*,-7,-1,-3,-2,-2
O=C(CCl)NC(Cc1ccccc1)c1ccccc1 (stereo unspecified),-85*,-11,-1,-2,35,-1
CC(=O)N1c2ccc(S(=O)(=O)N3CCC(C(=O)NCc4ccc(Cl)cc4)CC3)cc2CC1C (stereo unspecified),4,-2,-1,-5,28,-1
CCN(CC)c1ccc(/C=C/c2nc3ccccc3s2)cc1,-82*,/,/,/,31,67*
CN1CCCCC(NC(=O)COCc2ccccc2)C1=O (stereo unspecified),/,/,0,-1,/,/
COc1cc(C2C(C#N)=C(N)OC3=C2C(=O)CCC3)c([N+](=O)[O-])cc1OC (stereo unspecified),-77*,4,0,-1,-1,2
Cc1ccc(C(=O)N/C(=C\c2ccco2)C(=O)NCc2cccnc2)cc1,3,0,0,8.0*,8,5
Cc1oc(-c2ccc(C(F)(F)F)cc2)nc1CN(Cc1ccccn1)C[C@@H]1CCC(=O)N1,-2,3,0,1,18,0
CN1C2=NCCN2C(=O)c2cc(Cl)ccc21,-9,1,-1,2,7,-1
Cc1cccc2sc(N(CCCN(C)C)C(=O)c3ccc4ncsc4c3)nc12,-13,1,2,7,/,17*
Cc1cccc(-n2ncc3c(N(C)C4CCCCC4)ncnc32)c1,-91*,-13,-1,-6,24,/
O=C(NCCc1ccccc1)c1cccc(S(=O)(=O)NCc2ccccc2)c1,-2,1,-1,-2,-28,/
Cc1cc(C)c(Cn2ncn(-c3ccc(Br)cc3)c2=O)c(C)c1,3,2,4,-5,-1,0
N#Cc1c(-c2ccc3c(c2)OCO3)csc1N,-81*,3,1,0,2,-1
Nn1c(SCc2ccccc2)nnc1-c1ccco1,-68*,-2,-1,-2,-25,-1
COc1ccccc1-c1ccc2c(c1)C(C)(Cc1ccc(Cl)cc1)C(=O)N2 (stereo unspecified),/,2,-1,1,/,/
Cc1nc(C(=O)O)cc([N+](=O)[O-])c1C,/,0,0,-3,/,/
COc1ccccc1N1CCN(Cc2cc(Br)c(O)c3ncccc23)CC1,-80*,-1,-2,-2,-24,5
COc1ccccc1NC(=O)c1ccc(N2CC3CC(C2)c2cccc(=O)n2C3)c(NC(=O)c2ccncc2)c1 (stereo unspecified),-57*,0,-1,-1,20,1
O=[N+]([O-])c1ccc(O)c(C=Nc2cccc3ccccc23)c1,1,0,-3,-1,17,8
Cc1cc(C(=O)NCc2ccc(Cl)cc2)n(-c2ccccc2)n1,-68*,2,3,-3,14,2
Cc1ccc(C2(C)NC(=O)N(CC(=O)c3ccc4c(c3)OCCO4)C2=O)cc1 (stereo unspecified),/,1,0,1,/,/
COc1ccc(C(=O)N/N=C/c2sc3ccccc3c2O)cc1,-3,-1,/,/,-92*,15
Cc1cc(C(=O)N2CCC2(C)C(=O)NS(=O)(=O)c2ccccc2Cl)nn1C (stereo unspecified),/,1,4,-6,/,/
Cc1ccc(NS(=O)(=O)c2cc(NC(=O)c3ccc4c(c3)NC(=O)CS4)ccc2C)c(C)c1,-3,1,-1,-5,-3,17*
CCCCCCCCCCC[N+](C)(C)CC/C=C1/c2ccccc2Sc2ccc(Cl)cc21,5,1,/,/,-145*,6
CSc1nc(N)nc(SCC(=O)C(C)(C)C)c1C#N,6,2,-2,3,16,3
CCN=C1NC(CCc2ccccc2)C(C(=O)OC)=C(C)N1Cc1ccccc1C(F)(F)F (stereo unspecified),/,/,-1,-1,/,/

# Bioassay records (PubChem BioAssay)
